Results from PubChem BioAssay (NCI).
The panel holds about 79,000 compounds, 15% with a hit somewhere; the sample as a whole holds those more often. Unmarked numbers belong to inactive results. Calls of active or inactive are those of the source. No stated cut-off is given here; in the data, active means growth inhibition above about 70%; inactive means the rest.

Legend:
[1] = NCI Yeast Anticancer Drug Screen. Data for the rad50 strain (AID 155);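 further: 0% = growth of vehicle-only cultures of the same strain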; details: S. cerevisiae rad50 strain growth inhibition, active compounds read high
Method in brief: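 Growth of the mutant yeast was measured after compound exposure and referenced to vehicle-treated cultures.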

[2] = NCI Yeast Anticancer Drug Screen. Data for the mec2-1 strain (AID 157); details: S. cerevisiae mec2-1 strain, active compounds read high
Method in brief: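 Growth inhibition is read against vehicle-treated controls after compound exposure of the mec2-1 yeast strain, which is defective in DNA damage repair or cell cycle control.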

[3] = NCI Yeast Anticancer Drug Screen. Data for the sgs1 mgt1 strain (AID 161);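 further: 0% = growth of cultures given vehicle only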; details: S. cerevisiae sgs1 mgt1 strain, active compounds read high
Method in brief: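 Compounds are added to genetically altered yeast, and growth is compared with cultures given vehicle alone to give percent inhibition.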

[4] = NCI Yeast Anticancer Drug Screen. Data for the cln2 rad14 strain (AID 165);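 further: 0% = growth equal to vehicle treated cultures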; details: S. cerevisiae cln2 rad14 strain, active compounds read high
Method in brief: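 Growth inhibition, relative to vehicle-treated controls, is the read-out. The test organism is a yeast strain with defined genetic alterations, cln2 rad14.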

[5] = NCI Yeast Anticancer Drug Screen. Data for the bub3 strain (AID 167); details: S. cerevisiae bub3 mutant strain, active compounds read high
Method in brief: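 Whole-cell yeast assay. The mutant strain was incubated with compounds, and growth inhibition was determined by comparison with vehicle-treated cells.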

[6] = NCI Yeast Anticancer Drug Screen. Data for the mlh1 rad18 strain (AID 175); details: S. cerevisiae mlh1 rad18 strain growth inhibition, active compounds read high
Method in brief: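 Cells of a genetically altered yeast strain, deficient in DNA damage repair, were treated with compound. Their growth was then compared with that of vehicle-treated cultures to give inhibition.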

[7] = at 5.0 µM (retest, dose inferred, filed as 0.5)
[8] = at 50.0 µM (retest, dose inferred, filed as 5.0)

| SMILES | growth inhibition [1, 7] | growth inhibition [1, 8] | growth inhibition ([1]; at 50.0 µM) | growth inhibition [2, 7] | growth inhibition [2, 8] | growth inhibition ([2]; at 50.0 µM) | growth inhibition [3, 7] | growth inhibition [3, 8] | growth inhibition ([3]; at 50.0 µM) | growth inhibition [4, 7] | growth inhibition [4, 8] | growth inhibition ([4]; at 50.0 µM) | growth inhibition [5, 7] | growth inhibition [5, 8] | growth inhibition ([5]; at 50.0 µM) | growth inhibition [6, 7] | growth inhibition [6, 8] | growth inhibition ([6]; at 50.0 µM) |
| --- | --- | --- | --- | --- | --- | --- | --- | --- | --- | --- | --- | --- | --- | --- | --- | --- | --- | --- |
| N=c1n(CC(=O)NC23CC4CC(CC(C4)C2)C3)c2ccccc2n1Cc1ccc(Cl)cc1 | 33% | 33% | 92.5% (active) | 13% | 13% | 93.3% (active) | 14% | 14% | 93.4% (active) | -2% | -2% | 92.4% (active) | -2% | -2% | 91.4% (active) | 13% | 13% | 90.3% (active) |
| C=C(Br)CN(CC)CC | -151% | -185% | -16.6% | -48% | -54% | -15.7% | -64% | -67% | -5.55% | -51% | -63% | 11.7% | -69% | -72% | -0.5% | -130% | -170% | -3.5% |
| O=C1c2ccccc2C(=O)c2sc(Nc3ccccc3C(F)(F)F)nc21 | 99% (active) | 96% (active) | 90.3% (active) | 100% (active) | 97% (active) | 92.1% (active) | 99% (active) | 96% (active) | 92.7% (active) | 94% (active) | 97% (active) | 90.5% (active) | 99% (active) | 97% (active) | 92.2% (active) | 99% (active) | 96% (active) | 88.5% (active) |
| COc1ccc(NS(=O)(=O)c2ccc(F)cc2)cc1 | -21% | -3% | 95.9% (active) | 1% | -12% | 99.3% (active) | -26% | -22% | 98.5% (active) | 6% | -22% | 97.5% (active) | 6% | -21% | 97.2% (active) | -15% | -18% | 98.5% (active) |
| CCOC(=O)C(C=O)(C=O)c1ccccc1 | 6% | 42% | 71.5% (active) | 4% | 19% | 8.5% | 7% | 18% | 61% | 4% | 24% | 43.2% | -3% | 14% | -36.4% | -1% | 32% | 44.5% |
| CCCCC(CCCC)=NNC(=S)SC | 4% | 85% (active) | 83.9% (active) | 5% | 62% | 45.1% | 3% | 79% (active) | 66% | -3% | 17% | -27.6% | 2% | 80% (active) | 74.1% (active) | -3% | 87% (active) | 56.9% |
| COc1ccc(CN2COc3c(cc(Cl)c4cccnc34)C2)cc1 | 6% | 98% (active) | 99.5% (active) | -2% | 91% (active) | 99.6% (active) | 1% | 98% (active) | 99.7% (active) | 4% | 99% (active) | 99.2% (active) | -2% | 99% (active) | 99.4% (active) | 8% | 99% (active) | 99.5% (active) |
| CCC1CCC2=C(C1)C(=O)c1ccccc1C2=O (stereo not given) | 6% | 91% (active) | 3.4% | 7% | 92% (active) | 49.5% | 11% | 96% (active) | 45% | 11% | 71% (active) | 49.3% | 9% | 94% (active) | 95.9% (active) | 6% | 97% (active) | 51.5% |
| O=C1CCCCO1 | 1% | 3% | -15.8% | -1% | -3% | -19.4% | 0% | -4% | -27.1% | 3% | -2% | 19.4% | -1% | -3% | -43.3% | 0% | 1% | -4.85% |
| CCC(CO)Nc1nc2cc(Br)ccc2c2ccc(Br)cc12 (stereo not given) | 36% | 92% (active) | 92.6% (active) | 10% | 96% (active) | 95.5% (active) | 62% | 93% (active) | 96.2% (active) | 8% | 93% (active) | 93.8% (active) | 47% | 94% (active) | 91.9% (active) | 18% | 93% (active) | 95.8% (active) |
